Screening data as filed in PubChem BioAssay.
The full list was thinned out, with hits kept by preference.
LmPK inhibitor = LmPK (Leishmania mexicana) enzyme inhibition; Q27686; purified LmPK, Kinase-Glo ATP luminescence, 1 h; Potency, µM (doses to about 57.5 µM), for the others: at the highest dose activity change, negative = inhibition, actives largely listed as inhibitors; 0.37% of 290,000 active; AID 1721; active means well fitted curve in the direction sought with a large enough effect; inconclusive means small, poorly fitted or top-dose-only effect, or another doubt; inactive means no such curve, though single readings can be large; an effect the other way counts as inactive or inconclusive; further: potency means the concentration at half of the fitted maximal effect; on the % scale 0 is the no-effect control and ±100 the full control effect
Target sequence (Q27686 whole entry, looked up): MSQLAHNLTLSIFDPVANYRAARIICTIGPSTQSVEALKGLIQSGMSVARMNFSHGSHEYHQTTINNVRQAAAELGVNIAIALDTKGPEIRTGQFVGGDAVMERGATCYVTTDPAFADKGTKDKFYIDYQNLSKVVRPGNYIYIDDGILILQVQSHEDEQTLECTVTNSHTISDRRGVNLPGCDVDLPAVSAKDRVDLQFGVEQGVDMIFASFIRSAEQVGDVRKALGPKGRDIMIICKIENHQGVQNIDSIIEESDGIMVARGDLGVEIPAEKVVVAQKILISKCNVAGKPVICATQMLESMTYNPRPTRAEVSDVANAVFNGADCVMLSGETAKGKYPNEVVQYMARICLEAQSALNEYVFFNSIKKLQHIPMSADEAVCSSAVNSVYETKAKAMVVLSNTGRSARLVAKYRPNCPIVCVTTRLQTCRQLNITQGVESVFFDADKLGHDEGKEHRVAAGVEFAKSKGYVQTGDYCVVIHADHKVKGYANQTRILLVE
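Screened at intermediate enzyme activity to detect both inhibitors and activators: LmPK at 0.1 nM, with a 0.5 nM enzyme column as activation reference. PEP 0.5 mM, ADP 0.1 mM; ATP detected by luminescence after 1 h.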
NS1 inh = influenza NS1 inhibition | Potency, µM (titrated, usually from 46.1 µM), for the others: at the top dose activity, positive = more growth | 0.4% of 270,000 active | AID 2326; further: potency means the concentration at half of the fitted maximal effect; actives are rising curves; nearly all actives have a fitted effect of over 50% in size
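In this qHTS, NS1 from influenza A is expressed in budding yeast, where it slows growth. Cells are switched from glucose to 2% galactose medium (pH 6.0, -URA), treated with compound, and growth recovery is read at OD600.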
Shiga inhibitor = blocks Shiga toxin action in Vero cells; 9.2% of 290,000 active; inhibition, % at 38.7 µM; AID 2315; Vero cells, Shiga toxin protein synthesis inhibition reporter; in the data active means inhibition mostly above about 28%, no sharp cut-off; inactive means mostly below about 43%; further: 0% is about no effect
SARS PLP yeast = blocks SARS-CoV papain-like protease in a yeast assay; S. cerevisiae expressing SARS-CoV PLpro, growth rescue; Potency, µM (titrated, usually from 32.9 µM), without a hit: at the highest dose activity, positive = growth rescue, usual class: activators; 0.19% of 330,000 active; AID 485353; further: potency means the concentration at half of the fitted maximal effect; 0% is about no effect; nearly all actives have a fitted effect of over 55% in size
TbPYK inhibitor = inhibitors of Trypanosoma brucei pyruvate kinase | Q57TT1 | TbPYK enzyme, Kinase-Glo Plus ATP luminescence, 45 min | Potency, µM (doses to about 76.8 µM), for the others: at the highest dose activity, negative = inhibition, most hits filed as inhibitors | 0.12% of 410,000 active; active means well fitted curve in the direction sought with a large enough effect; inconclusive means small, poorly fitted or top-dose-only effect, or another doubt; inactive means no such curve, though single readings can be large; an effect the other way counts as inactive or inconclusive; further: potency means the concentration at half of the fitted maximal effect; on the % scale 0 is the no-effect control and ±100 the full control effect; nearly all actives have a fitted effect of over 50% in size
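Activity of T. brucei pyruvate kinase was followed by Kinase-Glo Plus luminescence after the enzyme reacted 45 min at room temperature with 130 uM ADP (final) and substrate. Test compounds were added before ADP at multiple concentrations.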
CHX counter = counter-screen for Shiga toxin inhibitors: cycloheximide protein synthesis inhibition. cell reporter, cycloheximide protein synthesis inhibition counterscreen. max response, %. 12% of 300,000 active; in the data active means max response mostly above about 13%, no sharp cut-off; inactive means mostly below about 14%; further: read at 38.3 µM for the half of the compounds with a filed dose; 0% is about no effect
Numbers without * were called inactive; ? = inconclusive; nt = no result given; [ ] = remark or other dose. Unless noted, the call rests on the fitted dose curve.

SMILES	LmPK inhibitor	NS1 inh	Shiga inhibitor	SARS PLP yeast	TbPYK inhibitor	CHX counter
O=C(CN(C(=O)c1csnn1)c1cccc2c1CCCC2)NCc1ccccc1	-4%	6%	-10	-4%	1%	9
Cc1cccc(NC(=O)CC2SC(=O)N(c3ccccc3)C2=O)c1 (configuration not stated)	1%	16%	29	-11%	7%	10
CN(C)c1ccc(CNC(=O)C2CCCN(S(=O)(=O)c3ccc4c(ccn4C)c3)C2)cc1 (configuration not stated)	nt	nt	nt	nt	-3%	nt
C=C1C(=O)O[C@@H]2C[C@@H](C)[C@H]3C=CC(=O)[C@]3(O)C[C@@H]12	1%	14%	29	2%	-2%	14*
Cc1ccnc(NS(=O)(=O)c2ccc(NC(=O)c3cc(=O)c4ccc(C)c(C)c4o3)cc2)n1	nt	nt	nt	nt	-2%	nt
Cc1ccc(C(=O)NCCc2ccncc2)cc1	-6%	-9%	42*	-2%	-1%	27*
COc1ccc(-c2nnc(SCc3ccccc3)n2N)cc1	4%	1%	61*	2%	-8%	44*
Cc1cc(C)cc(Oc2c(C(F)(F)F)oc3c(CN4CCCC(C)C4)c(O)ccc3c2=O)c1 (configuration not stated)	nt	nt	nt	nt	4%	nt
CS(=O)(=O)Nc1ccc(C2=NN(S(C)(=O)=O)C(c3ccc4nccnc4c3)C2)cc1 (configuration not stated)	2%	6%	26	1%	-17%	15*
CCOc1ccc(NCc2cccn2-c2nnc(N3CCC(C(=O)NCc4ccccc4Cl)CC3)s2)cc1	nt	nt	nt	nt	-8%	nt
COc1ccc(OC)c(-c2csc(NC(=O)c3ccc4c(c3)OCO4)n2)c1	5%	nt	63*	3%	-9%	18*
COc1cc(/C=N/NC(=O)c2cc(C3CC3)[nH]n2)cc(OC)c1OC	0%	5%	-7	-9%	-2%	-3
Nc1nnc(CC(=O)N/N=C/c2ccccc2OCc2ccc(F)cc2)s1	4%	-4%	18	-5%	-1%	-2
COc1ccc(Cc2nnc(-c3ccccc3)o2)cc1	-2%	nt	43*	2%	-5%	44*
Cc1cccc(-c2n[nH]c(=S)n2-c2ccccc2)c1[N+](=O)[O-]	?	18%	-4	-20%	7.1µM*	17
Cc1ccc(O)c(Cn2nnc3ccccc32)c1	nt	nt	nt	-7%	1%	nt
CCOC(=O)c1cccc(NC(=O)CC2C(=O)N(c3ccc(OC)cc3)C(=O)N2C2CCCC2)c1 (configuration not stated)	nt	nt	nt	nt	1%	nt
Nc1nnc(CSCc2ccc(Cl)cc2)s1	0%	2%	-11	-22%	7%	-3
CCOc1ccccc1NC(=O)C(=O)c1cc(C)n(-c2cccc(C)c2C)c1C	nt	nt	nt	nt	-7%	nt
CCCC1CCC(=C(C#N)C(N)=O)CC1 (configuration not stated)	-1%	10%	-8	-5%	3%	1
COc1ccc(C(=O)N/C(=C\c2ccco2)C(=O)NCc2ccco2)cc1	6%	11%	-6	?	0%	6
COc1ccc(NC(=O)COC(=O)CCSc2ccccc2)cc1	nt	nt	nt	-1%	4%	nt
Cc1ccc(C)c(CN2CCSCC2)c1	9%	-5%	-11	3%	24%	-1
CC(C)N1CCc2c(sc(NC(=S)NC(=O)c3ccccc3)c2C#N)C1	2%	15%	39*	-2%	0%	45*
CC(=O)c1ccc(N2CCN(S(=O)(=O)c3c(C)[nH]c(C)c3C(=O)N3CCCC3)CC2)cc1	0%	-15%	11	-1%	2%	11
SMILES	LmPK inhibitor	NS1 inh	Shiga inhibitor	SARS PLP yeast	TbPYK inhibitor	CHX counter
O=C(/C(Cl)=C/Nc1ccc(Br)cn1)C(F)(F)F	-1%	nt	35	0%	-3%	16*
Cc1cccc(NC(=O)c2ccc(F)c(S(=O)(=O)N3CCC4(CC3)OCCO4)c2)c1	-10%	-30%	28	0%	-5%	34*
CC(=O)c1ccc(NC(=S)N2CCCCCC2)cc1	0%	-2%	67*	-1%	4%	21*
O=C(CSc1ccc(-c2nc3ccccc3[nH]2)cn1)Nc1ccc(S(=O)(=O)NC2CC2)cc1	-1%	-14%	-3	9%	-19%	11
CCN(CC)C(=O)c1sc2nc(-c3ccc(OC)cc3)cn2c1C	-15%	-67%	77*	-1%	-23%	38*
CCOC(=O)c1c(NC(=O)CN2CCN(C)CC2)sc(C(=O)Nc2ccccc2)c1C	0%	0%	18	-1%	6%	28*
COc1ccc(-n2c(SCC(=O)Nc3cc(C)cc(C)c3)nc3c(oc4ccccc43)c2=O)cc1	nt	nt	nt	nt	1%	nt
CN[C@H](C)Cc1ccccc1	nt	nt	nt	nt	-10%[157 µM]	nt
Cc1ccc(OCCOC(=O)Nc2ccccc2)cc1	1%	6%	24	-2%	-5%	12
O=C(Nc1sc2c(c1C(=O)O)CCC2)c1ccc(F)cc1	-25%	-4%	37*	-11%	-3%	8
CCOC(=O)N1CCN(C(=O)c2cc3cc(F)ccc3[nH]2)CC1	-3%	-2%	-1	-1%	3%	-1
O=C(c1ccc(CS(=O)(=O)Cc2ccccc2)cc1)N1CCCCC1	0%	5%	-9	3%	-6%	1
NC(=O)c1ccc(C(=O)N/N=C(/Cc2ccccc2)c2ccccc2)cc1	0%	-4%	22	4%	9%	26*
CC(=O)c1c(C)[nH]c(C(=O)Nc2nccs2)c1C	1%	nt	93*	-1%	8%	40*
N#C/C(=C\c1ccc([N+](=O)[O-])cc1)c1ccccn1	-15%	nt	49*	-3%	-4%	29*
COc1ccc(O)c(-c2cc(-c3cccs3)[nH]n2)c1	-2%	-92%	155*	-12%	-6%	43*
O=C(NCc1ccccc1)/C(=N\O)c1ccccc1	-5%	0%	54*	0%	-13%	21*
CCC(=O)N1CCN(c2ccc(NC(=O)c3ccc4c(c3)OCO4)cc2)CC1	3%	-6%	-12	5%	-2%	2
COc1cc(/C=C2\C(=N)N3N=C(N4CCOCC4)SC3=NC2=O)ccc1OC(=O)c1ccccc1	0%	-12%	5	-6%	3%	4
O=C(Nc1ccc2nc(N3CCOCC3)sc2c1)c1ccccc1	nt	nt	nt	2%	-6%	nt
O=[N+]([O-])c1cccc(-c2noc(-c3ccco3)n2)c1	-8%	-2%	63*	2%	1%	28*
CCOC(=O)Cn1c(=O)n(CC2CCCO2)c2nc(-c3c(F)cccc3Cl)nc(C(N)=O)c21 (configuration not stated)	nt	nt	nt	nt	-2%	nt
O=C(OCc1ccccc1)c1ccccc1	nt	nt	nt	nt	-5%	nt
CCOC(=O)CSc1nc(N)c(C#N)c(-c2cccs2)c1C#N	7%	8%	-24	-10%	-2%	10
CCN(CC)S(=O)(=O)c1cc(NC(=O)C2=COCCO2)ccc1Cl	nt	nt	nt	0%	1%	nt
CCOc1ccccc1NC(=O)C(=O)Nc1ccc2nc3n(c(=O)c2c1)CCCCC3	nt	nt	nt	nt	1%	nt
O=[N+]([O-])c1ccc(Nc2ccc3ccccc3c2)nc1	9%	-10%	89*	0%	-14%	45*
